According to PubChem BioAssay (NCATS):
Inconclusive results are not listed. A number with no mark means an inactive call. Activity calls are given as the source filed them. The call rests on the fitted dose curve; in most records, active means well fitted inhibition curve with a large enough effect; inconclusive means small, poorly fitted or top-dose-only effect; inactive means no such curve, though single readings can be large or run the other way.

molecular target: Rap guanine nucleotide exchange factor 3 (Homo sapiens) (UniProt O95398); test: Confirmatory qHTS for antagonist of cAMP-regulated guanine nucleotide exchange factor 3 (EPAC1) (AID 1645880); conditions: EPAC1 Rap1B-BODIPY-GDP exchange, fluorescence; series mostly up to 115 µM; activity, negative = inhibition: at the top concentration; further: nearly all actives have a fitted effect of over 55% in size
Sequence (O95398 whole entry, looked up): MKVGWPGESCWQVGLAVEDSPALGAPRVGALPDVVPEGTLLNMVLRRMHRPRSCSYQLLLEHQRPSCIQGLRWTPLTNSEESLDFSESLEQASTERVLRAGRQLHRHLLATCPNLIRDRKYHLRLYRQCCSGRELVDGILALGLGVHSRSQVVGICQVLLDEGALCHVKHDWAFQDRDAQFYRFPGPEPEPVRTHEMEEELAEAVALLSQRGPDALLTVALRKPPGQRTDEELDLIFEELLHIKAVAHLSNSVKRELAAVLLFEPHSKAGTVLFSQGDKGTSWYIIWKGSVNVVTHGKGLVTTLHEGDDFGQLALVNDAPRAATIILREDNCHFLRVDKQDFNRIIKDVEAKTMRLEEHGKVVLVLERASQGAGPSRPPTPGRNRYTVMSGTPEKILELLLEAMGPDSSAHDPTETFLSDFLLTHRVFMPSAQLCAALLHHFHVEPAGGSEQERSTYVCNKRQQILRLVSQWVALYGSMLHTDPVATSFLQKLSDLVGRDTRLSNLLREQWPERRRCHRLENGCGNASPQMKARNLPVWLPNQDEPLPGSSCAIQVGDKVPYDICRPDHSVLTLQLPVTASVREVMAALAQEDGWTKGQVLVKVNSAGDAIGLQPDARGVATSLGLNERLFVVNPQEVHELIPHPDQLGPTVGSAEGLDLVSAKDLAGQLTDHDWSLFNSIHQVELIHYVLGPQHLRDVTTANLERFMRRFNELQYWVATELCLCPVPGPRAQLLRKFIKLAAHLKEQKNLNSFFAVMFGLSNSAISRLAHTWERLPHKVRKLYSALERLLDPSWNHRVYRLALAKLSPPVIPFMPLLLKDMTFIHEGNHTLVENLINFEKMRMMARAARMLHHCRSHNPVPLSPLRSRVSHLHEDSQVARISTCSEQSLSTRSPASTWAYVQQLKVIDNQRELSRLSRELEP
Excerpt: Assay Provider (PI): Xiaodong Cheng Ph.D. The University of Texas Medical Branch, […], TX MLPCN Grant: NS066510 In multi-cellular eukaryotic organisms, the effects of cAMP are transduced by two ubiquitously-expressed intracellular cAMP receptors, the classic protein kinase A/cAMP-dependent protein kinase (PKA/cAPK) and the more recently discovered exchange protein directly activated by cAMP/cAMP-regulated guanine nucleotide exchange factor (EPAC/cAMP-GEF). Both PKA and EPAC are ubiquitously expressed in all tissues, and an increase in intracellular cAMP levels will lead to the activation of both PKA and EPAC. Therefore, careful dissections of the individual role and relative contribution of EPAC and PKA within the overall cAMP signaling in various model systems are critical for further elucidating the mechanism of cAMP signaling. To date no EPAC-specific antagonists and agonist, as well as isoform-specific agonists have been reported, and developing EPAC-specific pharmacological probes to determine the physiological functions that EPAC play in the overall cAMP-mediated signaling remains a major challenge within the research field. Furthermore, identified regulators of EPAC may lead to new mechanism-based therapeutic strategies specifically targeting the EPAC / cAMP-signaling components as EPAC has been implicated to play important roles in major human pathological conditions such as diabetes, heart disease, and cancer. This qHTS will be used to screen the Molecular Libraries Small Molecule Repository (MLSMR) as a concentration-titration series using the NCGC unique quantitative screening (qHTS) platform to find activators for EPAC1. In addition, this assay will also be used as a counterscreen for the EPAC2 qHTS. This fluorescent based assay is developed and validated for EPAC1 that measures exchange using EPAC effector Rap1 complex with BODIPY-GDP, a GDP analog with a tethered fluorophores. Activators are identified by monitoring the change in fluorescence signal as the exchanged free BODIPY-GDP has a reduced fluorescence compared to Rap1-bound BODIPY-GDP. Increase in signal (activation) is the desired outcome for the EPAC1 agonist while no activity in this assay is desired for the EPAC2 agonist counterscreen. Reference: [1] de Rooij, J., Zwartkruis, F. J., Verheijen, M. H., Cool, R. H., Nijman, S. M., Wittinghofer, A., and Bos, J.L. (1998) Nature 396, 474-477. Kawasaki, H., Springett, G. M., Mochizuki, N., Toki, S., Nakaya, M., Matsuda, M., Housman, D. E., and Graybiel, A. M. (1998) Science 282, 2275-2279.
Briefly, three uL of reagents (100 nM EPAC1, 250 nM RAP1B-BODIPY-GDP, 50 uM GDP) were dispensed into a 1536-well Greiner black solid-bottom medium binding assay plate. Controls and test compounds (23 nL) were transferred to the plate via a Kalypsys pin tool equipped with a 1536-pin array. The plates were centrifuged at 1,000 rpm for 15 seconds followed by 5 minute incubation at room temperature. The assay plates were read at 5 minute intervals for 30 minutes in the ViewLux plate reader using 480nm excitation and 540nm emission filters. The results were normalized to the […] positive control ATA and DMSO.
Potency means the concentration at half of the fitted maximal effect.

SMILES	activity, negative = inhibition [%]	Potency
Cc1cccc(CNc2nc(-c3ccc4c(c3)OCO4)nc3ccccc23)c1	-10.1	
COc1cccc(-c2ccc3ncnc(N(C)Cc4ccco4)c3c2)c1	-1.78	
COCCn1c(=O)c(CCc2ccccc2)nc2cnc(Nc3cccc(OC)c3)nc21	-12.1	
FC(F)(F)c1ccccc1-c1nc(N2CCOCC2)c2ccccc2n1	-18.7	
CC(=O)NS(=O)(=O)c1ccc(NC(=O)c2cc(-c3ccc(C)c(C)c3)nc3ccccc23)cc1		44.7 µM (active)
COc1ccc(N2C(=O)c3ccccc3C2=O)cc1	-12.6	
CC(=O)NC(c1cccs1)c1cc(Cl)c2ccccc2c1O (centres undefined)	-21.9	
O=C(c1cccc(F)c1)N1CCC2(CC1)CN(c1cccc(-c3ccccc3)c1)C2	-2.57	
O=C1Cc2cc(S(=O)(=O)N3CCNCC3)ccc2N1	10.2	
COCCn1c(=O)c(-c2cccs2)nc2cnc(N(C)C)nc21	26.2	
COCC(=O)N1CCC2(CC1)CN(c1ccccn1)C2	-0.521	
Cc1noc(C)c1C(=O)N1CCC2(CCN(Cc3ccc(C#N)cc3)CC2)CC1	-3.54	
COCC(=O)N1CCC2(CC1)CCN(C(=O)Nc1cccc(C#N)c1)CC2	-16.6	
CC(=O)c1ccc(N2CCN(S(=O)(=O)c3ccc4c(c3)C(Cl)(Cl)C(=O)N4)CC2)cc1		26.9 µM (active)
CCC(=O)NC(c1cccs1)c1cc(Cl)c2ccccc2c1O (centres undefined)	-22.3	
O=C(c1cnccn1)N1CCC[C@@]2(CCN(C(c3ccccc3)c3ccccc3)C2)C1	-19.8	
O=c1cnc2cnc(Oc3cccc(Cl)c3)nc2n1Cc1ccc(F)cc1	-2.02	

SMILES	activity, negative = inhibition [%]	Potency
Cc1ccc(P(=O)(CSC(=N)N)c2ccc(C)cc2)cc1	-11.8	
COc1cc(O)c2c(=O)cc(C)oc2c1CC=C(C)C		inactive
O=C(Oc1ccccc1)N1CCC2(CCCN(c3ccccc3)C2)CC1	-11.6	
CN1C2CC(OC(=O)C(CO)c3ccccc3)CC1C1OC12 (centres undefined)	-7.86	
CN(C)c1ncc2nc(-c3cccs3)c(=O)n(CCC#N)c2n1	8.77	
COc1ccc(-n2c(=O)c(-c3cc(F)cc(F)c3)nc3cnc(N(C)C)nc32)cc1	-7.63	
O=C(CSc1nc2ccccc2n1CCc1ccccc1)c1ccc(O)c(O)c1		6.01 µM (active)
CC(/C=C1\SC(=S)N(CC(=O)O)C1=O)=C\c1ccccc1	-26	
O=C(CCc1ccccc1)Nc1ccc(S(=O)(=O)Nc2nccs2)cc1	-14.4	
CN(Cc1ccco1)c1ncnc2ccc(-c3ccoc3)cc12	-11.8	
COc1ccc(C(=O)N2CCC3(CC2)CN(c2ccncc2)C3)cc1	-12.6	
COc1cccc(Cn2c(=O)c(-c3cn(C)c4ccccc34)nc3cnc(N4CCNCC4)nc32)c1	-17.9	
COc1ccccc1-c1cc(NCc2cccc(C)c2)ncn1	-11	
CC(=O)NC(c1ccco1)c1cc(Cl)c2ccccc2c1O (centres undefined)	-17.9	
CN(C)c1ncc2nc(-c3cccs3)c(=O)n(C[C@H]3CCCO3)c2n1	7.68	
CCN(CC)C(=O)CC(c1ccc2c(c1)OCO2)c1c(O)cc(OC)cc1OC (centres undefined)	-22.2	
CCC(=O)NC(c1cccs1)c1cc(Cl)c2cccnc2c1O (centres undefined)	-21.7	
